Source: PubChem (National Center for Advancing Translational Sciences (NCATS))
PI5P4Ka inh – qHTS for Inhibitors of phosphatidylinositol 5-phosphate 4-kinase (PI5P4K); Phosphatidylinositol 5-phosphate 4-kinase type-2 alpha (Homo sapiens), P48426; PI5P4Kalpha enzyme, ADP-Glo luminescence, 60 min; active compounds read low; max response, %; 1.2% of 330,000 active; AID 652105, 2013; active = max response of -50% or lower; inconclusive = between -30% and -50%; inactive = -30% or higher; also: value at the top dose of about 77 µM; % is scaled to controls: 0 for no effect and ±100 for the full control effect
Target sequence (P48426 whole entry, looked up): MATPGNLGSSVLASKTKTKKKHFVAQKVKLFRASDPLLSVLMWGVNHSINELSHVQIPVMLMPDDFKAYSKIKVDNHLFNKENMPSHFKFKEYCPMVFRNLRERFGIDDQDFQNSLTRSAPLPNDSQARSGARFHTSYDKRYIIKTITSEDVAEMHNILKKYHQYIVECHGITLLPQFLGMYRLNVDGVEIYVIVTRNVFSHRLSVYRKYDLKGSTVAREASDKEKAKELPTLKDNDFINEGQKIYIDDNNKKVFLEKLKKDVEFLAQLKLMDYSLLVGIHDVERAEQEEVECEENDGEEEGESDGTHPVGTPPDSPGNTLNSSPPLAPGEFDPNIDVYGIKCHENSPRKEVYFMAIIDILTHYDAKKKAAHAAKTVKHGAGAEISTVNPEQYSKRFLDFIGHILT
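Controls without substrate or without enzyme flank wells where PI5P4Kalpha converts substrate using 5 microM ATP (final). Incubation lasts 60 minutes at room temperature; ADP formed is read by ADP-Glo luminescence.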
BAZ2B block – qHTS Assay for Inhibitors of BAZ2B | Bromodomain adjacent to zinc finger domain protein 2B (Homo sapiens), Q9UIF8 | AlphaScreen BAZ2B-H3K14Ac peptide displacement | Potency, µM (titrated, usually from 114 µM), inactives show at the top dose activity change, negative = inhibition, actives largely listed as inhibitors | 4.4% of 360,000 active; also: potency is read from the fitted curve at half-maximal effect; % is scaled to controls: 0 for no effect and ±100 for the full control effect; nearly all actives have a fitted effect of over 60% in size
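BAZ2B (50 nM) with biotin-H3(5-23)K14Ac peptide (50 nM) in PBS pH 7.4, 0.01% Tween-20, preformed 30 min, then compound 30 min at room temperature; top concentration 110uM. AlphaScreen streptavidin donor/nickel chelate acceptor beads (10 ug/mL final), 20 min dark, signal read.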
HP1b chromo inh – HTS for Inhibitors of HP1-beta Chromodomain Interactions with Methylated Histone Tails | Chromobox protein homolog 1 (Homo sapiens), P83916 | AlphaScreen HP1-beta / biotin-H3K9me3 peptide binding | Potency, µM (doses to about 114 µM), for inactives: at the top dose activity change, negative = inhibition, most hits filed as inhibitors | 0.56% of 390,000 active | AID 540317, 2011; also: potency is read from the fitted curve at half-maximal effect; nearly all actives have a fitted effect of over 70% in size
Target sequence (P83916 whole entry, looked up): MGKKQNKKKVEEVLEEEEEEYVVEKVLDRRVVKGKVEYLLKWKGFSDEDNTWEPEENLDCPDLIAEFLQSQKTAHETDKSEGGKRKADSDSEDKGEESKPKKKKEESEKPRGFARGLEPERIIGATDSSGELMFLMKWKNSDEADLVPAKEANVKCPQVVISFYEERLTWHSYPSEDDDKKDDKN
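HP1-beta protein (50 nM final) preincubated 30 min at room temperature with biotinylated H3(1-18)K9me3 peptide (50 nM) in PBS pH 7.4, 0.01% Tween-20, then compound added for 30 min. AlphaScreen streptavidin donor/nickel chelate acceptor beads (10 ug/mL final), 30 min dark, luminescence read.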
L3MBTL1 block – qHTS Assay for the Inhibitors of L3MBTL1; AlphaScreen L3MBTL1–H3K9me1 peptide binding; Potency, µM (series often up to 57.1 µM), inactives show at the top dose activity, negative = inhibition, actives largely listed as inhibitors; 0.66% of 230,000 active; also: potency is read from the fitted curve at half-maximal effect; % is scaled to controls: 0 for no effect and ±100 for the full control effect; nearly all actives have a fitted effect of over 60% in size
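Read-out is AlphaScreen signal from streptavidin donor and nickel chelate acceptor beads (10 ug/mL final each) bridging L3MBTL1 (50 nM) and biotinylated K9-monomethylated H3(1-15) peptide (75 nM), after 30 min compound exposure at room temperature.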
JMJD2A Tudor inh – qHTS Assay for Inhibitors of JMJD2A-Tudor Domain; Lysine-specific demethylase 4A (Homo sapiens), O75164; AlphaScreen JMJD2A-Tudor / H3K4me3 peptide binding; Potency, µM (titrated, usually from 114 µM), for the others: top-dose activity change, negative = inhibition, actives largely listed as inhibitors; 4.4% of 390,000 active; AID 504339, 2011; also: potency is read from the fitted curve at half-maximal effect; % is scaled to controls: 0 for no effect and ±100 for the full control effect; nearly all actives have a fitted effect of over 50% in size
JMJD2E inh – qHTS Assay for Inhibitors of Human Jumonji Domain Containing 2E (JMJD2E); Potency, µM (doses to about 57.1 µM), for inactives: at the highest dose activity change, negative = inhibition, usual class: inhibitors; 1.6% of 230,000 active; JMJD2E catalytic domain, FDH-coupled NADH fluorescence (FDH is formaldehyde dehydrogenase); active = well fitted inhibition curve with a large enough effect, not every such curve was filed as active; inconclusive = small, poorly fitted or top-dose-only effect, or another doubt; inactive = no such curve, though single readings can be large or run the other way;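 also: potency is read from the fitted curve at half-maximal effect; 0% = wells with enzyme and -100% = buffer wells without enzyme; nearly all actives have a fitted effect of over 50% in size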
ADP-Glo counter – qHTS for Inhibitors of PI5P4K: ADP-Glo counter assay. shares compounds with PI5P4Ka inh. Potency, µM (series often up to 76.9 µM), without a hit: at the highest dose activity change, negative = inhibition, most hits filed as inhibitors. AID 743285, 2014. ADP-Glo detection counter-screen, luciferase luminescence, no enzyme. 1,100 tested, under 10 active
An asterisk follows results filed as active; ? = inconclusive; / = not tested or not shown; [ ] = dose if it differs, or a comment. Compounds with a hit are over-represented: about 5.7% of the library has one in this group of screens. Unless noted, calls follow the shape of the dose curve; as a rule, active = well fitted curve in the direction sought with a large enough effect; inconclusive = small, poorly fitted or top-dose-only effect, or another doubt; inactive = no such curve, though single readings can be large; an effect the other way counts as inactive or inconclusive.

SMILES	PI5P4Ka inh	BAZ2B block	HP1b chromo inh	L3MBTL1 block	JMJD2A Tudor inh	JMJD2E inh	ADP-Glo counter
Cc1ccc(C)c(NC(=O)c2ccc3c(c2)N(Cc2ccc(F)cc2)C(=O)CS3=O)c1 (centres undefined)	-58.1*	23.1%	2.8%	42.0%	-27.0%	3.5%	-0.2%
C/C(=N\NC(=O)c1c[nH]c2ccccc12)c1ccc2c(c1)OCO2	-1.6	-3.5%	8.1%	0.3%	-34.0%	8.1%	/
Cc1cc(C)c(S(=O)(=O)NCc2ccc3c(c2)CCN3C(=O)c2ccccc2)c(C)c1	/	23.0%	37.3%[57 µM]	/	-13.6%	/	/
O=C(CCc1ccccc1)NCc1ccncc1	3.4	1.8%	26.5%	-1.4%	-13.3%	/	/
Cc1ccc(-n2c(SCC(=O)Nc3ccc4c5c(cccc35)CC4)nc(O)cc2=O)cc1	-50.7*	-12.7%	33.9%	-3.4%	-34.0%	?	-0.2%
O=C(O)c1[nH]c2ccccc2c1C(c1ccccc1)c1c(C(=O)O)[nH]c2ccccc12	-2.8	-33.0%	19.3%	-8.5%	-13.1%	/	/
O=S(=O)(Nc1nccs1)c1cc(Cl)ccc1Cl	-51.4*	-36.1%	27.5%	/	-12.0%	3.5%	-1.1%
COc1cccc(C(=O)NCCSc2c(-c3ccc(F)cc3)[nH]c3ccccc23)c1OC	/	-22.4%	14.4%	/	-27.3%	/	/
CCOC(=O)c1c(-c2ccccc2)oc2ccc(OCC)cc12	33.9	300.9%	267.8%	84.6%	256.6%	?	/
CC(=NNC(=S)N1CCCCC1)c1ccccn1	-6.3	/	/	/	/	/	/
COc1ccccc1C(=O)Nc1ccc(C(=O)Nc2ccccc2C(=O)O)cc1	-79.5*	-9.2%	17.8%	/	-9.9%	/	0.6%
CCN(CC(=O)Nc1ccc(OC)cc1)C(=O)c1ccc([N+](=O)[O-])cc1	-64.2*	5.1%	12.1%	/	10µM*	5.9%	3.0%
C=CCOC(=O)N[C@@H](CC(C)C)/C(C(=O)OC)=C(\C)NCc1ccccc1	/	/	/	/	/	3.9%	/
COc1ccc(NC(=O)CN(C)C(=O)c2cccc(-n3cccc3)c2)cc1	-62.4*	11.2µM*	25.1µM*	10µM*	22.4µM*	/	-3.0%
O=C(Nc1cc([N+](=O)[O-])ccc1O)c1cccc([N+](=O)[O-])c1	-3.6	-36.4%	43.7%	-4.3%	-19.9%	/	/
Cc1cc(C)cc(C(=O)Nc2nnc3n2CCS3)c1	/	?	20.1%[57 µM]	/	-22.6%	/	/
CC1(C)SC2C(NC(=O)Cc3ccccc3)C(=O)N2C1C(=O)O (centres undefined)	/	/	/	/	/	-14.9%	/
COCCN(C(=O)COC(=O)Cc1coc2cc3c(cc12)CCC3)c1c(N)n(Cc2ccccc2)c(=O)[nH]c1=O	-50.4*	50.1µM*	?	?	44.7µM*	/	-5.0%
COc1ccc(NC(=O)CSc2nnc(NC(=O)Nc3ccccc3)s2)cc1OC	/	-4.3%	41.1%	/	-1.6%	/	/
CC(=O)c1ccc(N2CCN(c3ncnc4onc(-c5ccc(Cl)cc5)c34)CC2)cc1	/	-9.2%	32.2%	/	-11.3%	/	/
CCC(C)Nc1sc(S(=O)(=O)CC)nc1S(=O)(=O)c1ccc(C)cc1 (centres undefined)	/	-1.2%	36.7%	/	-11.1%	/	/
CCOC(=O)c1[nH]c2c(c1Cc1ccccc1OC)C(=O)CC(c1ccc(OC)cc1)C2 (centres undefined)	/	-32.5%	7.9%	/	-18.2%	/	/
CCOc1ccccc1CNC(=O)CCCN1C(=O)CCn2nc(-c3cccn3C)cc21	/	?	-9.4%[57 µM]	/	?	/	/
CCCC[C@@H]1C[C@H]1C(NC(=O)c1ccco1)c1ccccc1 (some centres undefined)	/	/	/	/	/	-12.4%	/
CCOc1ccc(NC(=O)N2CCC(n3nnc4ccccc43)CC2)cc1	-51.5*	?	11.7%	-5.4%	-25.9%	?	1.7%
SMILES	PI5P4Ka inh	BAZ2B block	HP1b chromo inh	L3MBTL1 block	JMJD2A Tudor inh	JMJD2E inh	ADP-Glo counter
CCS(=O)(=O)c1ccc2oc(Nc3ccc(C(C)C)cc3)nc2c1	-50.4*	-35.3%	15.8µM*	/	?	?	-5.6%
CCNC(=O)C1CCCN(Cc2ccc(OCc3ccccc3)cc2)CC1 (centres undefined)	0.5	/	/	/	/	/	/
COc1cc(NC2=Nc3cccc4cccc2c34)cc(OC)c1OC	-50.3*	50.1µM*	?	-11.9%	?	-4.8%	-3.4%
Cc1ccc(NC(=O)c2ccc3c(c2)NC(=O)CS3)nc1	-56.6*	-18.4%	?	-3.8%	-21.1%	/	-9.4%
C/C=C/C1=CC2=CC(=O)C(C)(OC(=O)c3c(C)cc(O)cc3O)C(=O)C2=CO1 (centres undefined)	/	/	/	/	/	4.2%	/
COc1cccc(CNC(=O)c2sc3nc4n(c(=O)c3c2C)CCC4)c1	/	-20.4%	50.7%	/	-17.1%	/	/
COc1ccc(-c2noc(CN3CCC(Cc4ccccc4)CC3)n2)cc1	/	16.9%	51.3%	9.5%	1.9%	4.9%	/
CC1CCN(C(=O)c2ccc(COc3ccccc3Cl)o2)CC1	-54.8*	-4.9%	13.8%	18.8%	-5.3%	1.0%	-0.6%
Cc1cc(NC(=O)CCCn2cc([N+](=O)[O-])cn2)n(Cc2ccc(F)cc2)n1	-68.5*	2.0%	5.0%	/	-22.1%	0.0%	-11.7%
COc1ccc2c(c1)c(=O)oc1cc(O)ccc12	-7.9	1.1%	19.6%	20.2%	-8.2%	-11.2%	/
COc1ccc(S(=O)(=O)N2CCCC(C(=O)Nc3cccnc3)C2)cc1Cl (centres undefined)	-50.2*	-35.7%	45.9%	5.4%	?	-2.7%	-5.7%
O=C(c1ccc(Br)cc1)c1cc2ccc(O)cc2oc1=O	-62.7*	-38.7%	-2.1%	/	?	/	-5.1%
CC(C)NC(=O)C1(C)CSCC(=O)N1C1CCN(Cc2ccccc2)CC1 (centres undefined)	-8.8	/	/	/	/	/	/
Cc1cc(C(=O)OCC(=O)Nc2c(F)cccc2F)c(C)n1-c1ccccc1	-75.1*	?	?	-17.8%	20µM*	-10.7%	-5.3%
